In PubChem BioAssay (NCATS):
Values joined by “and” are separate entries in the source; they are usually repeats but may differ in a detail not shown here. Equal values may be shown once. Results filed as inconclusive are left out. Active and inactive are the calls of the source. Calls come from the whole dose curve; as a rule, active = well fitted curve in the direction sought with a large enough effect; inconclusive = small, poorly fitted or top-dose-only effect, or another doubt; inactive = no such curve, though single readings can be large; an effect the other way counts as inactive or inconclusive.

Legend:
Tov112D = experiment: Primary qHTS to identify gynecologic anti-cancer compounds using libraries of approved drugs and bioactive compounds (AID 1345084); settings: Gynecologic cancer cell panel viability, ATPlite luminescence, 48 h; series mostly up to 57.5 µM; note: nearly all actives have a fitted effect of over 55% in size
How it was run: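 Five-point cytotoxicity, 48 h drug exposure at 37 C, 5% CO2, on cells seeded 16 h beforehand. ATP content read by ATPlite luminescence.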

[1] = Drug repurposing screens with cells derived from glioblastoma tumor samples (AID 1345199); settings: GBM patient neurospheres viability, ATP luminescence, 48 h; note: nearly all actives have a fitted effect of over 40% in size
How it was run: (§1)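 Four patient lines of CD133+ GBM neurospheres were screened at several concentrations; hits were retested in those lines plus three slower-growing GBM lines, using 48-hour treatment and ATP-based viability.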

astro = experiment: as above; settings: viability, ATP luminescence, 48 h; series mostly up to 45.9 µM
How it was run: as §1

[2] = at 45.9 µM (top of the series), tumour line B
[3] = at 45.9 µM (top of the series), tumour line D
[4] = at 46 µM (top of the series), tumour line A
% is set by controls: 0 for no effect and ±100 for the full control effect.

CC1OC(C)OC(C)O1 (stereo not drawn)
inactive: Potency (Tov112D) | activity, negative = cell killing [1, 2] 0.183% and 0.957% | activity, negative = cell killing [1, 3] -11.1% and -5.15% | activity, negative = cell killing [1, 4] -20.8% and 1.27% | Potency (astro)

CN(C)[C@@H]1C(=O)C(C(N)=O)=C(O)[C@@]2(O)C(=O)C3=C(O)c4c(O)cccc4[C@@](C)(O)[C@H]3C[C@@H]12
inactive: Potency (Tov112D) | activity, negative = cell killing ([1]; at 21.2 µM (top of the series), tumour line B) -16.2% | activity, negative = cell killing ([1]; at 21.2 µM (top of the series), tumour line D) -21.5% | Potency (astro)

C=CCN1CC[C@]23c4c5ccc(O)c4O[C@H]2C(=O)CC[C@@]3(O)[C@H]1C5
inactive: Potency (Tov112D) | activity, negative = cell killing [1, 3] -22.2% | activity, negative = cell killing [1, 4] 15.9% | Potency (astro)

N[C@@H](Cc1ccc(Oc2cc(I)c(O)c(I)c2)c(I)c1)C(=O)O
inactive: Potency (Tov112D) | activity, negative = cell killing [1, 2] -6.2% | activity, negative = cell killing [1, 3] -17.5% | activity, negative = cell killing [1, 4] -27.6% | Potency (astro)

CCN(CC)C(=O)N[C@@H]1C=C2c3cccc4[nH]cc(c34)C[C@@H]2N(C)C1
inactive: Potency (Tov112D) | activity, negative = cell killing [1, 2] -7.53% | activity, negative = cell killing [1, 3] -22.7% | Potency (astro)

CCCN1CCC[C@@H]2Cc3nc(N)ncc3C[C@H]21
inactive: Potency (Tov112D) | activity, negative = cell killing [1, 2] -7.67% | activity, negative = cell killing [1, 3] -0.18% | Potency (astro)

CC(C)(N)Cc1ccc(Cl)cc1
inactive: Potency (Tov112D) | activity, negative = cell killing [1, 2] -10.8% | activity, negative = cell killing [1, 3] -8.85% | Potency (astro)

CC(=O)Nc1cc([As](=O)(O)O)ccc1O
inactive: Potency (Tov112D) | activity, negative = cell killing [1, 2] -26.4% | activity, negative = cell killing [1, 3] -5.27% | Potency (astro)

CC(=O)[C@H]1CC[C@H]2[C@@H]3CC[C@H]4C[C@H](O)CC[C@]4(C)[C@H]3C(=O)C[C@]12C
inactive: Potency (Tov112D) | activity, negative = cell killing [1, 2] -8.44% | activity, negative = cell killing [1, 3] -5.23% | Potency (astro)
